Experiment [1] deals with Lysosomal acid glucosylceramidase (Homo sapiens) (UniProt P04062). The experiment can be described thus: Glucocerebrosidase-p2 (AID 348; in the data active = potency below about 10 µM; note: potency is the fitted concentration of half-maximal effect). To be noted: purified GBA, blue fluorogenic substrate, 40 min. An outline of the steps:
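Normal human glucocerebrosidase (0.2 nM) with blue fluorogenic substrate (80 uM final) in citrate/phosphate pH 5.9 with 10mM sodium taurocholate, 0.01% tween-20; 40 min RT, NaOH/glycine stop; fluorescence Ex 365/Em 440; AC50 from a titration from 0.6 nM upwards.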

Experiment [2] can be described thus: AP1 Signaling Pathway (AID 357; active = well fitted curve in either direction with a large enough effect, not every such curve was filed as active;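 note: ME-180 reporter cells stimulated with EGF at its EC50 level; % is set by controls: 0 for no effect and ±100 for the full control effect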). As to conditions: ME-180 AP-1-bla reporter, EGF-induced, beta-lactamase ratio, 5 h; at 7.69 µM (top of the series) unless noted. An outline of the steps:
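AP-1-bla ME-180 cells, Opti-MEM + 0.5% dialyzed FBS, plated overnight 37 °C. Cpd titration + EC50 EGF, 5 h 37 °C. CCF4 2.5 h RT; ex 405, em 460/530 ratio → %activity, AC50.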

Experiment [3] addresses Cytochrome P450 1A2 (Homo sapiens) (UniProt P05177). Briefly: p450-cyp1a2 (AID 410; calls by dose curve; note: potency is the fitted concentration of half-maximal effect). As to conditions: recombinant CYP1A2, luciferin-ME demethylation, luminescence; series mostly up to 57 µM. In outline:
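Read-out is luminescence from luciferin produced by CYP1A2 demethylation of Luciferin-ME (100uM, at Km). Detection reagent stopped the 60 min NADPH-dependent reaction; signals were normalized to 57 uM furafylline.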

Experiment [4] can be described thus: NFAT Signaling Pathway (AID 444; active = well fitted curve in either direction with a large enough effect, not every such curve was filed as active;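 note: carbachol stimulus at about its EC50 of 1 µM final; % is set by controls: 0 for no effect and ±100 for the full control effect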). As to conditions: Jurkat NFAT-bla M1, carbachol, beta-lactamase ratio, 5 h; at 7.69 µM (top of the series) unless noted. An outline of the steps:
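Read-out: CCF4 FRET ratio (460 nm/530 nm) after 1 h RT dye loading, used for %activity and AC50 from titration series. Cells: Jurkat NFAT-β-lactamase/M1 line, treated with compound plus 1 uM carbachol for 5 h, 37 °C.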

Experiment [5] can be described thus: Stat Signaling Pathway (AID 446; active = well fitted curve in either direction with a large enough effect, not every such curve was filed as active;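 note: ME-180 cervical cancer cells given 40 pM IL-6 alongside compound; SIE-controlled beta-lactamase reporter measured as 460/530 nm FRET emission ratio; % is set by controls: 0 for no effect and ±100 for the full control effect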). To be noted: ME-180 (cervical carcinoma) SIE beta-lactamase reporter, IL-6 stimulated, 5 h; at 7.69 µM (top of the series) unless noted. An outline of the steps:
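Normalization used AC90 stimulation (300 pM IL-6) and AC90 inhibition (125 nM pan-JAK inhibitor at 40 pM IL-6). The underlying signal is SIE-driven beta-lactamase in ME-180 cells after 5 h IL-6 exposure with compound.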

In experiment [6] the target is Glucocorticoid receptor (Homo sapiens) (UniProt P04150). The experiment can be described thus: GR-GFP Redistribution (AID 450;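 active = compounds whose dose series gives a full or clear partial fitted curve of increased nuclear translocation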; note: potency is the fitted concentration of half-maximal effect). As to conditions: U2OS GR-GFP nuclear translocation, laser cytometry, 2 h.
Sequence of Glucocorticoid receptor (Homo sapiens) (P04150 whole entry, looked up): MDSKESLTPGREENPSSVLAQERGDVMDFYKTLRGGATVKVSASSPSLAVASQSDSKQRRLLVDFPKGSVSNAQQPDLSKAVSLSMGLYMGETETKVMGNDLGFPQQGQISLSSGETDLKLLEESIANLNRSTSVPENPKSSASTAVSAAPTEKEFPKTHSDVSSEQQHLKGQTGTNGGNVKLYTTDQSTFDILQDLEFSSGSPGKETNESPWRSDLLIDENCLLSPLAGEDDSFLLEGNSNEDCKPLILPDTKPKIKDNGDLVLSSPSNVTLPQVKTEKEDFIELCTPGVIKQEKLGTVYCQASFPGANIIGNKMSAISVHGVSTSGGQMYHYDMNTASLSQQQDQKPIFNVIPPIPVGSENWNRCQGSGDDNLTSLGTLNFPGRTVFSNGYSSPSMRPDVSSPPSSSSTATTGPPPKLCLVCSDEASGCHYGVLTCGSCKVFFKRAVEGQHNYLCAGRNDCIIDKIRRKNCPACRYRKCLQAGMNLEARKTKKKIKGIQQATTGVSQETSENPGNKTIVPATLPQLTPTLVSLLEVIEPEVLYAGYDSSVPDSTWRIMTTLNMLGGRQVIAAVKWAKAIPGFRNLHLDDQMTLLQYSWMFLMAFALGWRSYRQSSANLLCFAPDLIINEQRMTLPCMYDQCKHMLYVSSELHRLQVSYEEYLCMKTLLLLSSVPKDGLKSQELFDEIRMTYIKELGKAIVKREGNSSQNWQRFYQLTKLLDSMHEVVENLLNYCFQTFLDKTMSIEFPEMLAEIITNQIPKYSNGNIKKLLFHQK
For experiment [7] the target is unchanged. The experiment can be described thus: GR-EFC Redistribution (AID 451; calls by dose curve; note: potency is the fitted concentration of half-maximal effect). As to conditions: CHO-K1 GR-EFC translocation, beta-gal luminescence, 2 h. An outline of the steps:
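Translocation of GR-ED fusion to nuclear EA restores b-gal, read by luminescence after 1 h room-temperature detection. Engineered CHO-K1 biosensor cells, 1,000/well, exposed 2 h at 37 C to titrations up to 46 uM final.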

The target in experiment [8] is Mitogen-activated protein kinase 10 (Mus musculus) (UniProt Q61831). Briefly: JNK3 AlphaScreen Assay (AID 530; active = well fitted curve in either direction with a large enough effect, not every such curve was filed as active;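 note: kinase came from lysate of stimulated human HepG2 cells; signal reports phosphorylation of biotinylated GST-cJun 1-79 at Ser73 with 10 µM ATP; % is set by controls: 0 for no effect and ±100 for the full control effect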). As to conditions: JNK3 lysate, c-Jun phosphorylation; series mostly up to 57.1 µM. In outline:
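Kinase buffer: 20 mM Tris-HCl pH 7.6, 10 mM MgCl2, 1 mM DTT, 0.1 mM Na3VO4, 0.01% Tween-20; ATP 10 uM. Substrate biotin-GST-cJun(1-79), enzyme from activated HepG2 lysates. Detection by Ser73 phospho-antibody AlphaScreen.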

Experiment [9] deals with 3',5'-cyclic-AMP phosphodiesterase 4B (Homo sapiens) (UniProt Q07343). Briefly: qHTS Assay for Inhibitors of PDE-IV (AID 607; active = well fitted activation curve with a large enough effect in the main read-out, with a control signal flat, not every such curve was filed as active; note: % of control where 0% means no effect). To be noted: HEK293 ACTOne CNG channel cells, membrane potential fluorescence; series mostly up to 22.9 µM. An outline of the steps: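 HEK293 ACTOne cells with CNG channel (1000/well), endogenous PDE4; membrane potential dye, compounds up to 22.9 uM final. Fluorescence Ex 535/Em 590; RO 20-1724 (100 uM final) as reference.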
Sequence of 3',5'-cyclic-AMP phosphodiesterase 4B (Homo sapiens) (Q07343 whole entry, looked up): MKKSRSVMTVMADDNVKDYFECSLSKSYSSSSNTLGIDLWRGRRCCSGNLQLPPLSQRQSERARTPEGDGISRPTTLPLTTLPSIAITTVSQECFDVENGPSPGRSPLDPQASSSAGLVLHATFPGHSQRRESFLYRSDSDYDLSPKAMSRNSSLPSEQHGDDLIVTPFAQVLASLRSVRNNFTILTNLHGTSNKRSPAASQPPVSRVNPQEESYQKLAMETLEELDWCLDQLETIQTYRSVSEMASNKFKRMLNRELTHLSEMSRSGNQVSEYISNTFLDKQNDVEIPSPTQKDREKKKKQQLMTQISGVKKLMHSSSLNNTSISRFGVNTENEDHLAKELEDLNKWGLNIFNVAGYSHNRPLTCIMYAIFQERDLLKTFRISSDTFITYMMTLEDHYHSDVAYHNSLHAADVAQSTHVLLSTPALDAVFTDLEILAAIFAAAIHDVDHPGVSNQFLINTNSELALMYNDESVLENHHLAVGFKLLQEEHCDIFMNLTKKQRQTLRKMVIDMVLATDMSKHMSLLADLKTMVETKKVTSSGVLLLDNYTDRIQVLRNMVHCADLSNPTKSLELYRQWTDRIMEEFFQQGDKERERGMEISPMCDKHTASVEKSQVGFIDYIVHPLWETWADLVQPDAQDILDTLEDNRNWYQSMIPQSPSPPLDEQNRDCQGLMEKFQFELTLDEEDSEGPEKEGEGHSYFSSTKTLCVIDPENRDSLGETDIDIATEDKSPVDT

The nature of experiment [10]: qHTS Assay for Lipid Storage Modulators (AID 1519; calls by dose curve). To be noted: Drosophila S3 cells, BODIPY lipid droplet/cell ratio, laser cytometry, cells loaded with oleic acid; for activity change, negative = inhibition: at 57.5 µM (top of the series). In outline: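 Cells seeded at 5,000 per well were treated with compounds over a concentration series and loaded with oleic acid (400 uM, as added). Lipid droplet fluorescence (488 nm excitation, 500-530 nm channel) was read by laser-scanning cytometry and normalized to 20 uM Triacsin C.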

The target in experiment [11] is Dual specificity protein kinase CLK4 (Homo sapiens) (UniProt Q9HAZ1). The experiment can be described thus: qHTS Assay for Inhibitors of CDC-like Kinase 4 (Kinase-Glo Assay) (AID 1770). Note: % is set by controls: 0 for no effect and ±100 for the full control effect; nearly all actives have a fitted effect of over 65% in size. As to conditions: recombinant Clk4, Kinase-Glo ATP depletion luminescence; series mostly up to 66.7 µM. In outline: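 Readout: Kinase-Glo luminescence from ATP left after a 4.5 h room-temperature reaction of 25 nM Clk4 with 100 uM RS peptide and 1 uM ATP (final). Buffer: 25 mM Tris pH 7.5, 10 mM MgCl2.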
Sequence of Dual specificity protein kinase CLK4 (Homo sapiens) (Q9HAZ1 whole entry, looked up): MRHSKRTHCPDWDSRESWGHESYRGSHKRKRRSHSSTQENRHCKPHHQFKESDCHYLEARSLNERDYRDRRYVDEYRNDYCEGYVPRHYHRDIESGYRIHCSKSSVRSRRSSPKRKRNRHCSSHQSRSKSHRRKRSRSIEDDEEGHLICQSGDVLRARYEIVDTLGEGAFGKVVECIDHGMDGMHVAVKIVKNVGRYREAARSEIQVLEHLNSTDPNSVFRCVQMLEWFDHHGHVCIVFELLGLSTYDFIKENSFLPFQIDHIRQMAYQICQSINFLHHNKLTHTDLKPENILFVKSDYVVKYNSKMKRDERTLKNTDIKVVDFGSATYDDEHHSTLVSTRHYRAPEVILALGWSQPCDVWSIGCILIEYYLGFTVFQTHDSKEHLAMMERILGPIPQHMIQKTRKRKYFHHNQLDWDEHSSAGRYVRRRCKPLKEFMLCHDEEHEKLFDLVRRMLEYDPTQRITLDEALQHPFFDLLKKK

Experiment [12] shares this target. Briefly: qHTS Assay for Inhibitors of CDC-like Kinase 4 (ADP-Glo Assay) (AID 1771). Note: % is set by controls: 0 for no effect and ±100 for the full control effect; nearly all actives have a fitted effect of over 70% in size. As to conditions: recombinant CLK4, ADP-Glo luminescence; series mostly up to 80 µM. An outline of the steps: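 In this ADP-Glo format, 1 uM ATP and 100 uM RS peptide served as substrates for 25 nM Clk4 in Mg2+/EGTA/DTT/Triton buffer; reactions ran 1 hr at room temperature before luminescent ADP quantification.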

Experiment [13] shares this target. Briefly: qHTS Assay for Inhibitors of CDC-like Kinase 4 (ADP-FP Assay) (AID 1795).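 Note: recombinant human CLK4 phosphorylating RS repeat peptide at 1 µM ATP; % is set by controls: 0 for no effect and ±100 for the full control effect; nearly all actives have a fitted effect of over 60% in size.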 As to conditions: Transcreener ADP fluorescence polarization; series mostly up to 50 µM. An outline of the steps:
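FP readout: Orange Transcreener ADP2 tracer (4 nM) plus ADP antibody, read after 30 min at room temperature. Kinase step: 6.25 nM Clk4, 100 uM RS peptide, 1 uM ATP, pH 7.5, 1 h.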

Experiment [14] concerns the target Ubiquitin carboxyl-terminal hydrolase 1 (Homo sapiens) (UniProt O94782). Briefly: Inhibitors of USP1/UAF1: Pilot qHTS (AID 504865).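 Note: rhodamine fluorescence freed from ubiquitin-rhodamine substrate followed over time; top concentration of the series differs between compounds; % is set by controls: 0 for no effect and ±100 for the full control effect; nearly all actives have a fitted effect of over 35% in size.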 As to conditions: purified USP1/UAF1, Ub-rhodamine cleavage fluorescence; series mostly up to 54.9 µM. An outline of the steps: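 1nM USP1/UAF1 + cpd, 15 min RT; start w/ Ub-Rho 150nM final; kinetic FL 480/540 nm, 6 reads q60 s. Buffer 50mM HEPES pH 7.8, 0.5mM EDTA, 1mM TCEP, 0.01% Tween-20, 0.1 mg/ml BSA.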

Experiment [15] is described as follows: Primary qHTS for small molecule stabilizers of the endoplasmic reticulum resident proteome: Secreted ER Calcium Modulated Protein (SERCaMP) assay (AID 1508630). Note: % is set by controls: 0 for no effect and ±100 for the full control effect. To be noted: SH-SY5Y GLuc-SERCaMP (Gaussia luciferase released on ER calcium loss) secretion, thapsigargin, luminescence; series mostly up to 38.4 µM. An outline of the steps: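 The SH-SY5Y reporter protocol was run at 3 concentrations up to 38.3 uM (primary) or 11 concentrations (follow-up): 16 h compound, 100 nM thapsigargin for 4 h, then extracellular luciferase luminescence.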

The target in experiment [16] is Cytochrome P450 3A4 (Homo sapiens) (UniProt P08684). The experiment can be described thus: qHTS Assay for Activators of Cytochrome P450 3A4 (AID 885). Note: nearly all actives have a fitted effect of over 65% in size. As to conditions: recombinant CYP3A4, Luciferin-PPXE luminescence, 60 min; series mostly up to 57.1 µM. An outline of the steps: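 Human CYP3A4 dealkylates Luciferin-PPXE to luciferin, which luciferase detection converts to light. Substrate was at its KM (25uM), buffer 200mM KPO4, reaction 60 min at RT.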
Sequence of Cytochrome P450 3A4 (Homo sapiens) (P08684 whole entry, looked up): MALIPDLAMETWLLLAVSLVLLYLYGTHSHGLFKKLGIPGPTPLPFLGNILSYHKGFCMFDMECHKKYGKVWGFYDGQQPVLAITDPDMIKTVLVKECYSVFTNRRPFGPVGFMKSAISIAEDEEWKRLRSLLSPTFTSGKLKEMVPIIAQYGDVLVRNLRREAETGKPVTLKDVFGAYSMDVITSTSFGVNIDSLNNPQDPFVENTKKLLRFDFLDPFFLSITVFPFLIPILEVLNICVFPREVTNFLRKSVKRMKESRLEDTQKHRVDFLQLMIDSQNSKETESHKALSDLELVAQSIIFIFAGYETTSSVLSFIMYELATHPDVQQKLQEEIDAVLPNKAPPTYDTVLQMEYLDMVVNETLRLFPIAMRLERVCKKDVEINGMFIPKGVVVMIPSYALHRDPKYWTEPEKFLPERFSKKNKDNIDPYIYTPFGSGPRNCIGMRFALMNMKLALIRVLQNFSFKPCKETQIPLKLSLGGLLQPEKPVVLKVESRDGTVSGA

Experiment [17] addresses Rap guanine nucleotide exchange factor 3 (Homo sapiens) (UniProt O95398). Briefly: Confirmatory qHTS for agonist of cAMP-regulated guanine nucleotide exchange factor 3 (EPAC1) (AID 1645881).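 Note: EPAC1 catalysed release of BODIPY-GDP from Rap1B seen as fluorescence loss; nearly all actives have a fitted effect of over 75% in size.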 To be noted: EPAC1 Rap1B BODIPY-GDP exchange fluorescence, 100% = cAMP control response; series mostly up to 154 µM.
The target of experiment [18] is Rap guanine nucleotide exchange factor 4 (Homo sapiens) (UniProt Q8WZA2). The experiment can be described thus: Confirmatory qHTS for agonist of cAMP-regulated guanine nucleotide exchange factor 4 (EPAC2) (AID 1645884).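 Note: nucleotide exchange releases bodipy-GDP from Rap1 and this lowers its fluorescence; % is set by controls: 0 for no effect and ±100 for the full control effect; nearly all actives have a fitted effect of over 65% in size.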 To be noted: EPAC2 GEF activity, Rap1B-BODIPY-GDP fluorescence, percent relative to cAMP agonist control; series mostly up to 154 µM.
[19] abbreviates: measured here: cell count channel max response.
The mark [20] stands for this setting: measured here: lipid channel max response.

These results are taken from PubChem BioAssay (NCATS).

Results filed as inconclusive are left out. Calls of active or inactive are those of the source. Unless noted, calls come from the whole dose curve; as a rule, active = well fitted curve in the direction sought with a large enough effect; inconclusive = small, poorly fitted or top-dose-only effect, or another doubt; inactive = no such curve, though single readings can be large; an effect the other way counts as inactive or inconclusive.

Sequence of Cytochrome P450 1A2 (Homo sapiens) (P05177 whole entry, looked up): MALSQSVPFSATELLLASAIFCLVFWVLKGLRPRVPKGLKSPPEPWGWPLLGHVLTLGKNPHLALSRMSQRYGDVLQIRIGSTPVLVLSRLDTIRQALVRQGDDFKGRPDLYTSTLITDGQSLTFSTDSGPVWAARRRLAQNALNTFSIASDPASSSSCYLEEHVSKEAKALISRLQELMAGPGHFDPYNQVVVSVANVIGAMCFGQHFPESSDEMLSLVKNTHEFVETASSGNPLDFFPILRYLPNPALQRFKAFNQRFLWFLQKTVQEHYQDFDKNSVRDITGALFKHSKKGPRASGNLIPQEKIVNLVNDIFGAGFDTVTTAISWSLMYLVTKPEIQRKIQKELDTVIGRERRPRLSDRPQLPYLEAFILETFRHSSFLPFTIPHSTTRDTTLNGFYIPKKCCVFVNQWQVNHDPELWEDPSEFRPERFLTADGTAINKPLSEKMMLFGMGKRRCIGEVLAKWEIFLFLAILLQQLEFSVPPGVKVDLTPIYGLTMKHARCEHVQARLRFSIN
Sequence of Lysosomal acid glucosylceramidase (Homo sapiens) (P04062 whole entry, looked up): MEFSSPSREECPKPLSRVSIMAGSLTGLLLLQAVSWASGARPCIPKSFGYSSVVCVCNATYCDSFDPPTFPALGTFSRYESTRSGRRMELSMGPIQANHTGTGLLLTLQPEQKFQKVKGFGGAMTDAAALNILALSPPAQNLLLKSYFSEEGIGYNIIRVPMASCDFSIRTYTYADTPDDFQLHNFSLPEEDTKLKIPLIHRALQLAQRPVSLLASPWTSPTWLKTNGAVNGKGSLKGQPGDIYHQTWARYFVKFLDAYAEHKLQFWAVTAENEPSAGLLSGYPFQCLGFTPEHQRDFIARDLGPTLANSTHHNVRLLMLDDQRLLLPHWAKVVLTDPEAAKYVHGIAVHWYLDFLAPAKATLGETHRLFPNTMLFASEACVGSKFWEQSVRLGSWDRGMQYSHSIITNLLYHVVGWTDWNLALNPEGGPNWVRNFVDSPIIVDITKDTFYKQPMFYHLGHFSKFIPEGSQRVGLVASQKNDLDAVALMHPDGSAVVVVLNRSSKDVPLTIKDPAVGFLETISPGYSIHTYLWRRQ
Sequence of Ubiquitin carboxyl-terminal hydrolase 1 (Homo sapiens) (O94782 whole entry, looked up): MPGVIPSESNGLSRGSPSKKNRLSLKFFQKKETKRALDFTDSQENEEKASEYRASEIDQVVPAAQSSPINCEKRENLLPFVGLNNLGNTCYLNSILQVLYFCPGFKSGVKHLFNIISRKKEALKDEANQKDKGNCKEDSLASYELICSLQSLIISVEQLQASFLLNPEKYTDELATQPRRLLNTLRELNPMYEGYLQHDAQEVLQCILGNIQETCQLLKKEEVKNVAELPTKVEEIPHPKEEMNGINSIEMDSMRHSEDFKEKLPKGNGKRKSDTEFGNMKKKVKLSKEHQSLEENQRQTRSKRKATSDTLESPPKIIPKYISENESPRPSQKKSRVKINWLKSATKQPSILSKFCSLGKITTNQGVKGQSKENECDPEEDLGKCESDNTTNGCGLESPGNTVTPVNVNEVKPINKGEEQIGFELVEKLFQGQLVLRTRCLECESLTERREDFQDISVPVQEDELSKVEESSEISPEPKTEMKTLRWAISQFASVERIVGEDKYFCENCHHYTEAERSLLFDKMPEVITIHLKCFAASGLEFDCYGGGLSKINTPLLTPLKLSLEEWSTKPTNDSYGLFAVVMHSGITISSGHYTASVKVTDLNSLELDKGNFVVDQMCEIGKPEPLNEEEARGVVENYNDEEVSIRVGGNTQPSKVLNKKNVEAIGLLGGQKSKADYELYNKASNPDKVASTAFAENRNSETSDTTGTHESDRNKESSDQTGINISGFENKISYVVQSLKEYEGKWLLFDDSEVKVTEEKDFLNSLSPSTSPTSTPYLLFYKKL

As for `COc1ncc2nc(-c3cc(F)cc(F)c3)c(=O)n(-c3ccccc3)c2n1`, the Potency in [1] is > 11.4 µM (inactive); in experiment [3], 1.26 µM (active); in experiment [6] it was > 9.22 µM (inactive); in experiment [7], > 46 µM (inactive). The activity change, negative = inhibition was -20.2% (inactive) in experiment [2], -3.83% (inactive) in experiment [4] and 3.41% (inactive) in experiment [10]. Also, the activity, negative = inhibition in [5] was -1.05% (inactive). Besides, the compound was called inactive in [8]. Besides, the Potency result in experiment [9], in [11], in experiment [12], in experiment [13], in experiment [14] and in [15] was “inactive” each time. Besides, the max response in [10] (setting [19]) was 11.4%; in experiment [10] (setting [20]), 11.8%.

As for `COc1cccc(Nc2ncc3nc(-c4ccc(F)cc4)c(=O)n(C)c3n2)c1`, the Potency is > 11.4 µM (inactive) in experiment [1], 3.16 µM (active) in experiment [3], > 9.22 µM (inactive) in experiment [6] and > 46 µM (inactive) in experiment [7]. Further, the results for the activity change, negative = inhibition in experiment [2], in [4] and in [10] were -6.29% (inactive), -16.4% (inactive) and 5.16% (inactive), respectively. Besides, the activity, negative = inhibition in [5] is -6.63% (inactive). Also, the result in experiment [8] was inactive. Moreover, the Potency result in [9], in experiment [11], in [12], in [13], in experiment [14] and in [15] was “inactive” each time. For the same compound, the max response in [10] (setting [19]) worked out at 19%; in [10] (setting [20]), 25.1%.

On to `Cc1nc2cnc(N3CCN(C)CC3)nc2n(C)c1=O`, for which the Potency was > 11.4 µM (inactive) in [1], 12.6 µM (active) in experiment [3], > 9.22 µM (inactive) in experiment [6] and > 46 µM (inactive) in [7]. The activity change, negative = inhibition in experiment [2] is 2.98% (inactive); in [4], 8.62% (inactive); in [10], 3.28% (inactive). Besides, in experiment [5], the activity, negative = inhibition is -15% (inactive). The call in experiment [8] was inactive. Further, the Potency result in experiment [9], in [11], in experiment [12], in experiment [13], in experiment [14] and in experiment [15] was “inactive” throughout. Also, the values for the max response in [10] (setting [19]) and in [10] (setting [20]) were 5.81% and 7.23%, respectively.

As for `O=C(c1cnccn1)N1CCC[C@@]2(CCN(C(c3ccccc3)c3ccccc3)C2)C1`, the Potency is > 11.4 µM (inactive) in experiment [1], 15.8 µM (active) in experiment [3] and > 46 µM (inactive) in experiment [7]. The activity change, negative = inhibition in experiment [2] was 0.193% (inactive); in experiment [4], 11.2% (inactive); in experiment [10], -1.1% (inactive). In experiment [5], the activity, negative = inhibition was 16.5% (inactive). Further, the call in [8], in [17] and in experiment [18] was inactive. For the same compound, the Potency entry in [9], in experiment [16] and in experiment [15] was “inactive” throughout. Further, the values for the max response in experiment [10] (setting [19]) and in [10] (setting [20]) were 3.2% and 5.21%, respectively.

Consider `CNc1ccnc(-c2ccccc2OC)n1`, for which the Potency in [1] was > 11.4 µM (inactive); in experiment [3], 5.01 µM (active); in experiment [6] it was > 46 µM (inactive); in [7], > 46 µM (inactive). Besides, the activity change, negative = inhibition in [2] was 4.71% (inactive); in experiment [4], 8.86% (inactive); in [10] it was 6.44% (inactive). Also, in experiment [5], the activity, negative = inhibition is 16.8% (inactive). For the same compound, the outcome in [8] was inactive. Besides, the Potency result in experiment [9], in experiment [16], in experiment [11], in experiment [12], in experiment [13] and in experiment [14] was “inactive” each time. For the same compound, in [15], the Potency result was “inactive”. Further, the max response in [10] (setting [19]) came out at 21.3%; in experiment [10] (setting [20]), 26.2%.

As for `CN1CCN(c2ncc3ncc(=O)n(CCC#N)c3n2)CC1`, the Potency in experiment [1] is > 11.4 µM (inactive); in experiment [3], 31.6 µM (active); in experiment [6], > 9.22 µM (inactive); in [7], > 46 µM (inactive). In addition, the activity change, negative = inhibition in experiment [2] is -10.2% (inactive); in experiment [4], -4.67% (inactive); in experiment [10], 6.98% (inactive). Besides, the activity, negative = inhibition in experiment [5] is -3.39% (inactive). Also, in experiment [8], the compound was classed as inactive. Further, the Potency result in experiment [9], in [11], in [12], in experiment [13], in [14] and in experiment [15] was “inactive” in each case. Moreover, the max response is 9.3% in experiment [10] (setting [19]) and 10.7% in [10] (setting [20]).
